This is a sample that favours compounds with a hit; in the whole collection about 6.7% have one here.
C diff growth: blocks growth of Clostridium difficile | Clostridium difficile clinical isolate growth, OD600, 24 h; active compounds read low | growth activity, negative = inhibition, % at 16 µg/mL (by protocol) | hit rate 0.25% among 86,000;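 active = mean growth activity at or below -80% and every replicate also at or below -80%; inconclusive = mean at or below -80% but some replicate above -80%; inactive = mean growth activity above -80%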;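 note: 0% = DMSO wells and -100% = levofloxacin 16 µg/mL wells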
T cruzi growth-1: blocks T. cruzi growth in NIH3T3 culture; T. cruzi beta-gal in NIH3T3, GalScreen luminescence, 90 h; hit rate 5.9% among 77,000; inhibition, % at 8.34 µM;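 active = mean inhibition above about 93%, with at least 55% of replicates each passing it, limit read from the data, passing the limit was not always enough; inconclusive = only one of those two conditions holds; inactive = neither condition holds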
Pf Dd2 growth: inhibitors of Plasmodium falciparum Dd2 growth | hit rate 2.3% among 94,000 | P. falciparum Dd2 growth, SYBR Green, 72 h; active compounds read low | activity change, % at 10 µM; in the data active = activity change below about -80%; inconclusive = no clear call, values can overlap the other calls
T cruzi growth-2: blocks T. cruzi growth in NIH3T3 host cells | shares compounds with T cruzi growth-1 | T. cruzi beta-gal in NIH3T3, GalScreen luminescence, 90 h | inhibition, % at 8.35 µM | hit rate 72% among 5,600;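 active = mean replicate inhibition above about 95% and at least 55% of replicates individually reaching it, limit read from the data; inconclusive = only one of the two criteria is met; inactive = neither criterion is met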
T cruzi growth-3: blocks T. cruzi growth in NIH3T3 host cells; AID 651740; T. cruzi beta-gal in NIH3T3, GalScreen luminescence, 90 h; shares compounds with T cruzi growth-1; hit rate 21% among 5,600; inhibition, % at 2.09 µM;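 active = mean inhibition above about 95%, with at least 55% of replicates also reaching it, limit read from the data; inconclusive = meets just one of the two conditions; inactive = meets neither condition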;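 note: plate controls were neutral control median for no effect and positive control median for full effect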
NIH3T3 tox: NIH/3T3 (mouse) viability loss. NIH/3T3 viability, CellTiter-Glo ATP luminescence, 90 h. cytotoxicity (signal decrease), % at 8.35 µM. hit rate 14% among 5,600. shares compounds with T cruzi growth-1;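 active = mean signal decrease across replicates above about 35% based on untreated-well scatter, with enough replicates individually passing, limit read from the data; inconclusive = no rule stated though some were filed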;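 note: 0% = median of neutral control wells and 100% = median of positive control wells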
NIH3T3 tox 2: cytotoxicity in mouse NIH/3T3 fibroblasts | shares compounds with T cruzi growth-1 | NIH/3T3 viability, CellTiter-Glo ATP luminescence, 90 h | inhibition, % at 24.9 µM | hit rate 56% among 5,600;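 active = mean loss of cell viability signal at or above a set limit, and enough replicates individually reaching it; inconclusive = meets only the mean limit or only the replicate share; inactive = meets neither condition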;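 note: 0% = median of neutral control wells and 100% = median of positive control wells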
* hit, by the source's call; ? = inconclusive; nt = no result shown; ! = not active in a repeat.

SMILES | C diff growth | T cruzi growth-1 | Pf Dd2 growth | T cruzi growth-2 | T cruzi growth-3 | NIH3T3 tox | NIH3T3 tox 2
CCC(=O)N1CCCCN2[C@H](CO)[C@@H](c3ccc(-c4cccnc4)cc3)[C@@H]2C1 | -9 | 60 | 21 | nt | nt | nt | nt
CC(C)(O)C#Cc1ccc([C@H]2[C@@H](CO)N3CCCCN(C(=O)c4ccc(F)cc4)C[C@H]23)cc1 | -1 | 112* | -69 | 48 | 13 | -13 | -7
CCCC#Cc1ccc2c(c1)O[C@@H](CN(C)Cc1ccccn1)[C@H](C)CN([C@H](C)CO)S2(=O)=O | 1 | ? | nt | 97* | 28 | 69* | 105*
Cc1noc(C)c1S(=O)(=O)N(C)C[C@H]1OCCCC[C@@H](C)Oc2ccc(NC(=O)Nc3ccccc3)cc2C(=O)N([C@@H](C)CO)C[C@@H]1C | -8 | nt | -79 | nt | nt | nt | nt
C[C@@H]1CCCCO[C@@H](CN(C)C(=O)Nc2ccc(C(F)(F)F)cc2)[C@@H](C)CN([C@H](C)CO)C(=O)c2cc(NC(=O)c3ccccc3)ccc2O1 | -1 | 71 | -73 | nt | nt | nt | nt
C[C@@H]1CCCCO[C@@H](CN(C)S(C)(=O)=O)[C@H](C)CN([C@@H](C)CO)C(=O)c2cc(NC(=O)CCC(F)(F)F)ccc2O1 | -1 | 72 | 21 | nt | nt | nt | nt
CC(C)COC(=O)N(C)C[C@@H]1OCc2cnnn2CCCC(=O)N([C@H](C)CO)C[C@H]1C | 2 | 101*! | -10 | -18 | 34 | -4 | 12
O=C(C1CCOCC1)N1C[C@@H]2[C@H](c3ccccc31)[C@H](CO)N2C(=O)Nc1cccc(F)c1 | 9 | 2 | -3 | nt | nt | nt | nt
CCCC#Cc1ccc2c(c1)O[C@H](CN(C)Cc1cccnc1)[C@H](C)CN([C@@H](C)CO)S2(=O)=O | 1 | 109* | -24 | 99* | 52 | 54* | ?
COCC(=O)Nc1ccc2c(c1)C(=O)N(C)C[C@H](OC)[C@@H](C)CN(C(=O)Cc1cccnc1)[C@H](C)CO2 | nt | 25 | 31 | nt | nt | nt | nt
C[C@@H]1CN([C@H](C)CO)C(=O)Cc2cc(NS(=O)(=O)c3cn(C)cn3)ccc2O[C@H]1CN(C)C | 5 | 3 | 13 | nt | nt | nt | nt
COc1ccccc1S(=O)(=O)N(C)C[C@H]1Oc2ncc(-c3ccc(C)cc3)cc2C(=O)N([C@@H](C)CO)C[C@@H]1C | 15 | 111* | -51 | 103* | 61 | 25 | 42*
O=C(C[C@@H]1C[C@H]2c3cc(NC(=O)c4cccnc4)ccc3O[C@H]2[C@H](CO)O1)NCc1ccccn1 | 2 | nt | 6 | nt | nt | nt | nt
CC(C)CC#Cc1ccc([C@H]2[C@@H](CO)N3CCCCN(S(=O)(=O)Cc4ccccc4)C[C@H]23)cc1 | 7 | 103* | -76 | 98* | 108* | 28 | 108*
C[C@@H]1CCCCO[C@@H](CN(C)S(=O)(=O)c2ccc(Cl)cc2)[C@H](C)CN([C@@H](C)CO)C(=O)c2cc(NS(=O)(=O)c3cccs3)ccc2O1 | -9 | 102* | nt | 105* | 83 | 21 | -2
N#C[C@@H]1[C@H](c2ccc(C#Cc3ccccc3F)cc2)[C@@H](CO)N1C(=O)C1CCCC1 | 26 | nt | -59 | nt | nt | nt | nt
C[C@@H]1CCCCO[C@@H](CN(C)Cc2ccc(C(=O)Nc3ccccc3N)cc2)[C@@H](C)CN([C@H](C)CO)C(=O)c2cc(NS(=O)(=O)c3cn(C)cn3)ccc2O1 | 5 | nt | 4 | nt | nt | nt | nt
COCC(=O)N(C[C@H]1N[C@H](CO)[C@H]1c1ccc(C2=CCCC2)cc1)C(C)C | 10 | -4 | -27 | nt | nt | nt | nt
O=C(C[C@H]1C[C@@H]2c3cc(NC(=O)Nc4ccc(C(F)(F)F)cc4)ccc3O[C@@H]2[C@@H](CO)O1)NCc1ccc(Cl)cc1 | nt | -14 | -54 | nt | nt | nt | nt
CCCN(C)C[C@@H]1Oc2cc(C#Cc3ccccc3OC)ccc2S(=O)(=O)N([C@H](C)CO)C[C@@H]1C | 11 | 97* | -84* | 108* | 81 | 21 | 107*
COc1ccc2c3c([nH]c2c1)[C@@H](CO)N(S(=O)(=O)c1ccccc1)CC31CCN(C)CC1 | 4 | nt | -17 | nt | nt | nt | nt
C[C@H](CO)N1C[C@H](C)[C@@H](CN(C)Cc2ccc(-c3ccccc3)cc2)Oc2ccc(NC(=O)C3CC3)cc2C1=O | -8 | 22 | -2 | nt | nt | nt | nt
CO[C@H](CN(C)Cc1ccc(-c2ccccn2)cc1)[C@@H](C)CN(C(=O)Nc1ccc(F)cc1)[C@@H](C)CO | nt | 100* | -14 | 102* | 34 | 17 | 12
Cc1cccc(S(=O)(=O)N2C[C@@H]3[C@H](c4ccccc42)[C@@H](CO)N3CC2CCOCC2)c1 | 2 | 24 | -7 | nt | nt | nt | nt
C[C@@H]1CN([C@@H](C)CO)S(=O)(=O)c2ccc(-c3ccc(C#N)cc3)cc2O[C@H]1CN(C)C(=O)Nc1cc(F)ccc1F | 2 | 99 | -59 | nt | nt | nt | nt
SMILES | C diff growth | T cruzi growth-1 | Pf Dd2 growth | T cruzi growth-2 | T cruzi growth-3 | NIH3T3 tox | NIH3T3 tox 2
COCC(=O)NC[C@@H]1N[C@@H](CO)[C@H]1c1ccc(C2=CCCC2)cc1 | 7 | -1 | 22 | nt | nt | nt | nt
C[C@H](CO)N1C[C@H](C)[C@@H](CN(C)Cc2cccc(F)c2)OCc2ccccc2-c2c(n(C)c3ccccc23)C1=O | 22 | nt | -65 | nt | nt | nt | nt
COc1ccc(CN(C)C[C@@H]2OCCCC[C@@H](C)Oc3ccc(NC(=O)Nc4ccc(C(F)(F)F)cc4)cc3C(=O)N([C@H](C)CO)C[C@@H]2C)cc1 | 0 | ? | 37 | 97* | 108* | 7 | 29*
CCS(=O)(=O)N1CC2(C1)[C@@H](c1ccccc1)[C@@H](CO)N2Cc1ccc(F)cc1 | 0 | nt | -12 | nt | nt | nt | nt
COc1ccc2c3c(n(C)c2c1)[C@H](CO)N(C(=O)C1CCCCC1)CC31CCN(C(=O)Nc2cccc(F)c2)CC1 | 5 | nt | -46 | nt | nt | nt | nt
CCC(=O)N1C[C@@H](C)[C@H](OC)CN(C)C(=O)c2ccc(NC(=O)c3cnccn3)cc2OC[C@H]1C | nt | 9 | 29 | nt | nt | nt | nt
CC(C)CC#Cc1ccc2c(c1)O[C@@H](CN(C)C(=O)C1CC1)[C@H](C)CN([C@@H](C)CO)S2(=O)=O | nt | 104* | -57 | 104* | 59 | 28 | 55*
C[C@@H]1CN([C@@H](C)CO)C(=O)Cc2cc(NC(=O)CCC(F)(F)F)ccc2O[C@H]1CN(C)CC1CCCCC1 | -1 | 54 | -14 | nt | nt | nt | nt
CCC(=O)N1CC2(CCN(Cc3ccncc3)CC2)c2c(n(C)c3cc(OC)ccc23)[C@H]1CO | -4 | nt | 18 | nt | nt | nt | nt
C[C@H]1CN([C@@H](C)CO)C(=O)c2cc(NC(=O)CCCCCC(=O)Nc3ccccc3N)ccc2O[C@@H]1CN(C)S(C)(=O)=O | -5 | nt | 55 | nt | nt | nt | nt
C[C@@H]1CN([C@@H](C)CO)C(=O)c2cc(NC(=O)CCCN(C)C)ccc2O[C@@H](C)CCCCO[C@@H]1CN(C)C(=O)Nc1ccc2c(c1)OCO2 | -3 | nt | -33 | nt | nt | nt | nt
O=C(C[C@@H]1C=C[C@H](NC(=O)C2CC2)[C@@H](CO)O1)Nc1nccs1 | nt | -21 | -14 | nt | nt | nt | nt
COc1ccc(S(=O)(=O)N(C)C[C@H]2Oc3ccc(NC(=O)Nc4ccc5c(c4)OCO5)cc3CC(=O)N([C@H](C)CO)C[C@@H]2C)cc1 | -12 | 24 | -27 | nt | nt | nt | nt
COc1ccc(NC(=O)Nc2ccc3c(c2)C(=O)N([C@H](C)CO)C[C@H](C)[C@@H](CN(C)S(=O)(=O)c2ccc(Cl)cc2)OCCCC[C@@H](C)O3)cc1 | 3 | 92 | -60 | nt | nt | nt | nt
Cc1noc(C)c1NC(=O)Nc1ccc2c(c1)C(=O)N([C@@H](C)CO)C[C@@H](C)[C@@H](CN(C)S(=O)(=O)c1ccc(Cl)cc1)OCCCC[C@@H](C)O2 | nt | 72 | -69 | nt | nt | nt | nt

Compound activity deposited in PubChem by Broad Institute.
